The values that follow come from PubChem BioAssay.

Several values for one entry are separate records, joined by “and”; a condition that tells them apart may be missing. Equal entries are not always repeated. Activity calls are given as the source filed them.

Assay [1] is described as follows: optical density shifts of acrAB sulA E. coli – strain DRC41, OD650, 48 h, E. coli filamentation inducer project, primary screen (AID 1152).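 Further: E. coli MC1000 strain DRC41 lacking acrAB efflux pump and sulA.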 Conditions: higher = more signal, called active from +8 up or from −8 down.
Assay [2] in a line: probe aLefty1 binding on compound microarray – biochemical, small-molecule microarray, 635/667 nm fluorescence, primary screen (AID 1153).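 Further: score merges spot fluorescence with signal-to-noise ratio from the scanned slide images.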 Particulars: higher = more signal.
A short description of assay [3]: plasmodial surface anion channel blockers, osmotic lysis – cell-based, P. falciparum Indochina, OD700, 1 h, primary screen (AID 1154). Particulars: P. falciparum Indochina infected RBC osmotic lysis, higher = more signal, called active from +8 up or from −8 down.
Assay [4] is described as follows: plasmodial surface anion channel blockers, osmotic lysis – cell-based, P. falciparum Indochina, OD700, 2 h, primary screen (AID 1155).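 Further: lysis reports solute entry through the parasite surface anion channel PSAC.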 Conditions: P. falciparum Indochina infected erythrocytes, higher = more signal, called active from +8 up or from −8 down.
Assay [5] is described as follows: changes in parasitized red cell lysis, either direction – P. falciparum Indochina, OD700, 3 h, PSAC antagonist project, primary screen (AID 1156). Particulars: P. falciparum-infected erythrocytes, osmotic lysis, higher = more signal, called active from +8 up or from −8 down.
Assay [6] is described as follows: plasmodial surface anion channel blockers, osmotic lysis – cell-based, P. falciparum Indochina, OD700, 18 h, primary screen (AID 1157). Conditions: P. falciparum Indochina infected erythrocytes, osmotic lysis OD700, 18 h; higher = more signal, called active from +8 up or from −8 down.
Assay [7] in a line: S6 kinase pathway phospho-S6 level changes – cell-based, A549, cytoblot, luminescence, serum-stimulated, primary screen (AID 1158).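 Further: serum-stimulated A549 lung adenocarcinoma cells; signal is phosphorylated S6 detected by cytoblot immunostaining with HRP secondary.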 Particulars: 5 h, higher = more signal.
Assay [8] deals with NADPH oxidase 2 (Homo sapiens) (UniProt P04839). The assay can be described thus: compounds shifting NOX2 Amplex Red fluorescence – cell-based, HEK293-NOX2, PMA-stimulated, NOX inhibitor project, primary screen (AID 1159). Further: test concentration not given here. Particulars: 45 min, higher = more signal, called active from +8 up or from −8 down.
For assay [9], the target named is NADPH oxidase 4 (Homo sapiens) (UniProt Q9NPH5). The assay can be described thus: compounds shifting NOX4 Amplex Red fluorescence – cell-based, HEK293-NOX4, tetracycline-induced, NOX inhibitor project, primary screen (AID 1160). Conditions: HEK293-NOX4, Amplex Red H2O2 fluorescence, 45 min; higher = more signal, called active from +8 up or from −8 down.
Assay [10] has as its target NADPH oxidase 5 (Homo sapiens) (UniProt Q96PH1). As to the kind of experiment: compounds shifting NOX5 Amplex Red fluorescence – cell-based, HEK293-NOX5, NOX inhibitor project, primary screen (AID 1161). Particulars: HEK293-NOX5, ionomycin, 45 min, higher = more signal.
Assay [11] is described as follows: compound effects on lung adenocarcinoma cell viability – A549, calcein-AM fluorescence, 48 h, basal, profiling panel (AID 1162). Further: test concentration not given here. Particulars: higher = more signal.
Assay [12] is described as follows: compound effects on differentiated 3T3-L1 adipocyte viability – cell-based, 3T3-L1 adipocytes, calcein-AM fluorescence, 48 h, basal, profiling panel (AID 1163). Further: test concentration not given here. Conditions: 3T3-L1 adipocytes viability, higher = more signal.
Assay [13] can be described thus: compound effects on hepatocellular carcinoma cell viability – HepG2, calcein-AM fluorescence, 48 h, basal, profiling panel (AID 1164). Further: test concentration not given here. Conditions: higher = more signal.
Assay [14] can be described thus: compound effects on multiple myeloma cell viability – MM1S, calcein-AM fluorescence, 48 h, basal, profiling panel (AID 1165). Further: test concentration not given here. Conditions: higher = more signal.
A short description of assay [15]: calcein-AM signal in unstimulated myeloma cells – cell-based, calcein-AM fluorescence, 48 h, PK04 Diversity Set, profiling panel (AID 1166).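 Further: cells grown under basal conditions without added stimulus; test concentration not given here.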 Conditions: RPMI8226 myeloma viability, higher = more signal.
Assay [16] in a line: JC-1 mitochondrial signal, unstimulated HepG2 cells – cell-based, JC-1 fluorescence, 24 h, 100 nL compound, profiling panel (AID 1167). Further: test concentration not given here. Particulars: HepG2 mitochondrial potential, higher = more signal.
Assay [17] can be described thus: JC-1 mitochondrial signal, unstimulated adipocytes – cell-based, JC-1 fluorescence, 3T3-L1 adipocytes, 24 h, 100 nL compound, profiling panel (AID 1168). Further: test concentration not given here. Particulars: JC-1 mitochondrial fluorescence, higher = more signal, called active from +8 up or from −8 down.
Assay [18] is described as follows: JC-1 mitochondrial signal, unstimulated myeloma cells – cell-based, JC-1 fluorescence, RPMI8226, 24 h, 100 nL compound, profiling panel (AID 1169). Further: test concentration not given here. Particulars: JC-1 mitochondrial potential fluorescence, higher = more signal.
The nature of assay [19]: JC-1 mitochondrial signal, unstimulated MM1S myeloma – cell-based, JC-1 fluorescence, 24 h, 100 nL compound, profiling panel (AID 1170). Further: test concentration not given here. Conditions: MM1S mitochondrial potential, higher = more signal.
Assay [20] in a line: resazurin metabolic signal in A549 cells – cell-based, resazurin fluorescence, 24 h, PK04 Diversity Set, profiling panel (AID 1171). Further: test concentration not given here. Particulars: A549 viability, higher = more signal, called active from +8 up or from −8 down. A general note: The colour change of resazurin is a common sign of viable cells or microbes.

NADPH oxidase 2 (Homo sapiens), sequence (P04839 whole entry, looked up): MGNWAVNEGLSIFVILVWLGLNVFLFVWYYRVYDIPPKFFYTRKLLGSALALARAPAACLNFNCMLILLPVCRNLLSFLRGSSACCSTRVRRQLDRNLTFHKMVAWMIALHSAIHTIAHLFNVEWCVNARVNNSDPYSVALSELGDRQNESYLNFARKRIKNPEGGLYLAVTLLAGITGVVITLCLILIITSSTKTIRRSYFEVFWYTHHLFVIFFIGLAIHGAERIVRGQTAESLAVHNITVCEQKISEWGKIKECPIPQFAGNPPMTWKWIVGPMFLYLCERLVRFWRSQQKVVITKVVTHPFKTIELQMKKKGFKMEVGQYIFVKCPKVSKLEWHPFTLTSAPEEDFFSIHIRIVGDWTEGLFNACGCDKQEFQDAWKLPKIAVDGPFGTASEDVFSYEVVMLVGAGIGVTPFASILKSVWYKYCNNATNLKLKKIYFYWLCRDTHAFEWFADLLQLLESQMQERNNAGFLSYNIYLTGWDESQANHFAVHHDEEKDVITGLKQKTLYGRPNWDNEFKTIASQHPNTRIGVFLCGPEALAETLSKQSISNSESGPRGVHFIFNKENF
NADPH oxidase 4 (Homo sapiens), sequence (Q9NPH5 whole entry, looked up): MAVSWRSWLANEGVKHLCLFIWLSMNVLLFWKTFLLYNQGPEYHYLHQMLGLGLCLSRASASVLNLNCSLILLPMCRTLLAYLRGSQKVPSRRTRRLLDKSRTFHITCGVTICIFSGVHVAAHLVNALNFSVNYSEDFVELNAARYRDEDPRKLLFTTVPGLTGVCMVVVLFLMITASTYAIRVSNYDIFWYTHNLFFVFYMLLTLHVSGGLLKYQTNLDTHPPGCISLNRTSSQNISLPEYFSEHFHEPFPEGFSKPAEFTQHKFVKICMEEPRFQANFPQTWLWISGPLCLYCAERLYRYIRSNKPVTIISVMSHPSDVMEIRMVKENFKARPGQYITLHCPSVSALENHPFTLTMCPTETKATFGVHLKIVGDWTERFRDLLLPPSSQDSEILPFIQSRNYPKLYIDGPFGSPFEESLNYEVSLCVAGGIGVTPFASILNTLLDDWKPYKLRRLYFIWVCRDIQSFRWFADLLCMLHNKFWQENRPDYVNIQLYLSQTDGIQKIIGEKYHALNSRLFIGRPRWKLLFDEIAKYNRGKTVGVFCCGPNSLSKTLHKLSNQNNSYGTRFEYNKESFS
NADPH oxidase 5 (Homo sapiens), sequence (Q96PH1 whole entry, looked up): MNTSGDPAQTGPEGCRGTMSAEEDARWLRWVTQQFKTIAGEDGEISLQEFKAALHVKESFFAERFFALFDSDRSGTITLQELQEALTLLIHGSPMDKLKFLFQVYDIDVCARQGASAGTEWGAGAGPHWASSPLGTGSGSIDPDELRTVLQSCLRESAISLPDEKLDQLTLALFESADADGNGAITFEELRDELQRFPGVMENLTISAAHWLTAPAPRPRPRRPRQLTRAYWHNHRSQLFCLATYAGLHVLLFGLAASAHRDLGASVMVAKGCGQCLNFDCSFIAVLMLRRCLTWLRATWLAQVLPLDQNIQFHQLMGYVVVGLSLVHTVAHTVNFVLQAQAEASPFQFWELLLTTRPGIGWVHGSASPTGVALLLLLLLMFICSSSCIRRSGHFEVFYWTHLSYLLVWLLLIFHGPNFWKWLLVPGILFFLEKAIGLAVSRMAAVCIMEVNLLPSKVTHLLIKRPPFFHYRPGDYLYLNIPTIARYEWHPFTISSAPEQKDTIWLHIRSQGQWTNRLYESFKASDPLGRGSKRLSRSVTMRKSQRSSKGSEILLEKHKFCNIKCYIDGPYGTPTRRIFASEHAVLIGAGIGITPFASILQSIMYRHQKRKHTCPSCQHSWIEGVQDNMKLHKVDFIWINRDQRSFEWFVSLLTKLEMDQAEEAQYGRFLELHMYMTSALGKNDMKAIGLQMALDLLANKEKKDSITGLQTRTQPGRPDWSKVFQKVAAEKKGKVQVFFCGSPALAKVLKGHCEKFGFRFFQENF

Turning to `C=C[C@@H](OC)[C@H](O)c1ccc(O)c(F)c1`, the z-score is 0.0737 (inactive) and 1.88 (inactive) in assay [1]; 0.268 (inactive) and -0.347 (inactive) in assay [3]; -0.132 (inactive) and -0.266 (inactive) in [4]; -0.387 (inactive) and -0.924 (inactive) in assay [5]; 0.426 (inactive) and -1.02 (inactive) in assay [6]; -0.422 and 1.68 in assay [7]. Besides, the z-score is 0.203 (inactive) and -0.689 (inactive) in assay [8]; -1.69 (inactive) and -0.842 (inactive) in [9]; -1.64 and -1.95 in [10]; 0.29 and -0.115 in [11]; -0.625 and 0.478 in [12]; -0.232 and 0.531 in assay [13]. Also, the z-score is 0.204 and 0.115 in assay [14]; 0.296 and 1.08 in assay [15]; -0.242 and 0.559 in assay [16]; 0.0698 (inactive) and -0.132 (inactive) in assay [17]; 0.498 and -0.363 in [18]; 0.724 and -0.819 in assay [19]. Besides, the z-score in assay [20] was -0.0191 (inactive) and -0.71 (inactive). Besides, the composite z-score in assay [2] was -0.284 and -0.196.

As to `C=CC[C@H](O)c1ccc(OCCO)cc1`, the z-score in [1] is -0.349 (inactive) and -0.895 (inactive); in assay [3], 0.965 (inactive) and 1.27 (inactive); in [4], 0.396 (inactive) and -0.262 (inactive); in [5], -0.0706 (inactive) and -0.94 (inactive); in assay [6] it was 0.475 (inactive) and 0.084 (inactive); in [7], 0.263 and 0.368. Also, the z-score is -0.317 (inactive) and -0.425 (inactive) in assay [8]; -0.103 (inactive) and 0.574 (inactive) in [9]; 0.811 and 0.51 in assay [10]; -0.168 and -0.248 in [11]; -0.219 and -0.258 in [12]; -0.267 and 0.456 in assay [13]. The z-score was 0.842 and -1.08 in assay [14]; -0.252 and -0.209 in assay [15]; -0.301 and -0.603 in assay [16]; -0.315 (inactive) and 0.251 (inactive) in assay [17]; -0.0607 and 0.117 in [18]; 0.319 and -0.662 in assay [19]. Besides, the z-score in [20] was -0.233 (inactive) and -0.884 (inactive). Moreover, in assay [2], the composite z-score is -0.017 and -0.491.

As for `C=CCN(C(=O)C1N(CCCCCCO)C(=O)C2C(C(=O)O)C3C=CC21O3)c1ccc(OC)cc1` (stereo not given), the z-score in assay [1] is 2.17 (inactive) and 0.932 (inactive); in [3] it was 0.12 (inactive) and -0.718 (inactive); in [4] it was -1.31 (inactive) and 0.0039 (inactive); in [5], -0.398 (inactive) and -0.196 (inactive); in assay [6] it was -1.43 (inactive) and -0.157 (inactive); in [7], 0.441 and -0.173. Further, the z-score is 0.846 (inactive) and 0.381 (inactive) in assay [8]; -0.0568 (inactive) and -0.682 (inactive) in assay [9]; 1.3 and 0.105 in assay [10]; 1.37 and 0.282 in assay [11]; 0.743 and -0.0063 in assay [12]; -0.46 and 0.428 in assay [13]. Besides, the z-score in assay [14] is 0.315 and -1.1; in [15], 0.432 and 0.269; in assay [16] it was 0.113 and -0.546; in [17], 0.74 (inactive) and 0.861 (inactive); in [18], -0.875 and -0.0778; in [19], 1.02 and 1.2. Also, the z-score in assay [20] was 1.09 (inactive) and 0.416 (inactive). Also, in assay [2], the composite z-score is 0.153 and 0.659.

Consider `COC(=O)C1=C(C)N(Cc2ccccc2)C2=C(C(=O)c3ccccc3)[C@H](c3ccccc3)[C@@](O)(C(=O)OC)C(=O)N2[C@@H]1c1ccccc1`, for which the z-score in [1] is 0.809 (inactive) and 0.498 (inactive); in assay [3] it was 1.74 (inactive) and 0.552 (inactive); in assay [4], 0.852 (inactive) and 0.417 (inactive); in assay [5], -0.326 (inactive) and -0.171 (inactive); in assay [6] it was 0.442 (inactive) and 0.39 (inactive); in [7] it was 0.533 and -0.266. The z-score is 1.06 (inactive) and 0.0122 (inactive) in assay [8]; 0.59 (inactive) and -0.238 (inactive) in [9]; 1.59 and 0.157 in assay [10]; 0.369 and 0.44 in assay [11]; -0.154 and -0.936 in [12]; 0.217 and 1.26 in [13]. For the same compound, the z-score is -0.317 and 0.332 in assay [14]; -1.15 and 0.0491 in assay [15]; 1.33 and 2.03 in assay [16]; -0.393 (inactive) and -1.16 (inactive) in [17]; -0.639 and -0.349 in assay [18]; 0.573 and -0.514 in [19]. In assay [20], the z-score is 1.39 (inactive) and -0.344 (inactive). For the same compound, the composite z-score in assay [2] was -0.234 and -0.168.

For `COc1ccc(-c2ccc3c(n2)CCCN3CC(O)CN2CCCc3nc(-c4ccc(Br)cc4)ccc32)cc1` (stereo not given), the z-score is -0.018 (inactive) and 0.615 (inactive) in [1]; 5.79 (inactive) and 1.91 (inactive) in assay [3]; 1.07 (inactive) and 0.581 (inactive) in assay [4]; 0.387 (inactive) and 0.0102 (inactive) in assay [5]; 0.322 (inactive) and 0.32 (inactive) in assay [6]; -0.506 and -0.456 in assay [7]. Besides, the z-score in assay [8] is 0.181 (inactive) and 2.63 (inactive); in [9] it was 0.169 (inactive) and 0.657 (inactive); in assay [10], -2.32 and -0.243; in assay [11] it was 0.261 and -0.331; in assay [12], 0.163 and 0.196; in assay [13], -0.0242 and 0.0285. The z-score in assay [14] is -2.63 and -0.767; in assay [15], -0.393 and -0.48; in assay [16] it was 0.219 and -1.61; in [17], -0.136 (inactive) and -0.88 (inactive); in [18] it was 0.553 and 0.817; in assay [19] it was 0.0404 and -0.331. In assay [20], the z-score was -0.23 (inactive) and 0.169 (inactive). Moreover, the composite z-score in assay [2] is 0.684 and 0.209.

With `C=C[C@H](C)[C@H](O)c1ccc(O)c2ccccc12`, the z-score is 2.14 (inactive) and 2.25 (inactive) in assay [1]; 0.656 (inactive) and 0.845 (inactive) in [3]; -0.627 (inactive) and -0.531 (inactive) in assay [4]; -0.984 (inactive) and -0.529 (inactive) in assay [5]; -0.408 (inactive) and -1.21 (inactive) in assay [6]; 1.13 and 0.885 in assay [7]. The z-score was -5.4 (inactive) and -5.09 (inactive) in assay [8]; -0.841 (inactive) and -0.878 (inactive) in assay [9]; 0.582 and 1.17 in assay [10]; 0.0619 and 0.429 in [11]; 0.114 and -0.0793 in [12]; -0.461 and 0.756 in assay [13]. For the same compound, the z-score was -2.53 and -2.69 in assay [14]; -0.233 and -0.17 in assay [15]; -1.28 and -0.0285 in assay [16]; -0.193 (inactive) and 1.11 (inactive) in [17]; -1.01 and 0.71 in assay [18]; -1.76 and 0.307 in assay [19]. For the same compound, the z-score in [20] was -0.52 (inactive) and -0.539 (inactive). Besides, the composite z-score in assay [2] was -0.31 and -0.201.
